Experimental data as given in the supplement of paper PMC13380429.

Assays:
[1] = system: Vero E6 infected with SARS-CoV-2; assay: morphology score (similarity to uninfected cells); higher = more like uninfected cells; settings: 24 h
[2] = system: Vero E6 infected with SARS-CoV-2; assay: SARS-CoV-2 infection rate relative to infected DMSO; higher = more infection, active = 60 or less; settings: 24 h

CCN(CC)CC1CCCCN1CC(=O)N1c2ccccc2C(=O)Nc2cccnc21 (configuration not stated) [otenzepad] (10 µM)
morphology score [1]: 0.171 | SARS-CoV-2 infection rate [2]: 94.5% (inactive)

CC(C)C[C@H](NC(=O)[C@H](CCCCN)NC(=O)[C@H](CCCNC(=N)N)NC(=O)[C@H](C)NC(=O)[C@H](CO)NC(=O)[C@H](CCCCN)NC(=O)[C@H](CCCNC(=N)N)NC(=O)[C@H](C)NC(=O)CNC(=O)[C@@H](NC(=O)[C@H](Cc1ccccc1)NC(=O)CNC(=O)CNC(=O)[C@@H](N)Cc1ccccc1)[C@@H](C)O)C(=O)N[C@@H](C)C(=O)N[C@@H](CC(N)=O)C(=O)N[C@@H](CCC(N)=O)C(=O)O [orphanin-fq] (10 µM)
morphology score [1]: 0.0454 | SARS-CoV-2 infection rate [2]: 112% (inactive)

CCCCCCCCCCCCCCCC=O [1-hexadecanal] (10 µM)
morphology score [1]: 0.185 | SARS-CoV-2 infection rate [2]: 100% (inactive)

CN1CCc2c(c3ccccc3n2Cc2ccc(C(=O)NO)cc2)C1 [tubastatin-A] (0.833333 µM)
morphology score [1]: 0.115 | SARS-CoV-2 infection rate [2]: 95.5% (inactive)

CC(C)C[C@H](NC(=O)[C@@H](COC(C)(C)C)NC(=O)[C@H](Cc1ccc(O)cc1)NC(=O)[C@H](CO)NC(=O)[C@H](Cc1c[nH]c2ccccc12)NC(=O)[C@H](Cc1cnc[nH]1)NC(=O)[C@@H]1CCC(=O)N1)C(=O)N[C@@H](CCCNC(=N)N)C(=O)N1CCC[C@H]1C(=O)NNC(N)=O [goserelin-acetate] (10 µM)
morphology score [1]: 0.0827 | SARS-CoV-2 infection rate [2]: 109% (inactive)

Cc1c(Cn2c(C)nc3c(C(=O)O)cc(N4CCOCC4)cc32)cccc1C(F)(F)F (0.833333 µM)
morphology score [1]: -0.135 | SARS-CoV-2 infection rate [2]: 118% (inactive)

Cc1nc2ccc(NC(=O)Nc3ccnc4cccnc34)cc2o1 (10 µM)
morphology score [1]: 0.053 | SARS-CoV-2 infection rate [2]: 99.5% (inactive)

CC/C=C(\C(=O)N[C@@H]1C(=O)N2C(C(=O)OCOC(=O)C(C)(C)C)=C(COC(N)=O)CS[C@H]12)c1csc(N)n1 [cefcapene-pivoxil] (10 µM)
morphology score [1]: -0.175 | SARS-CoV-2 infection rate [2]: 114% (inactive)

CC(C)c1ccc(NC(=O)c2cccs2)c(-c2nc3ccccc3[nH]c2=O)c1 (10 µM)
morphology score [1]: 0.23 | SARS-CoV-2 infection rate [2]: 83% (inactive)

Nc1ncnc2c1ncn2[C@@H]1O[C@H](COP(=O)(O)OP(=O)(O)OP(=O)(O)OP(=O)(O)OC[C@H]2O[C@@H](n3cnc4c(N)ncnc43)[C@H](O)[C@@H]2O)[C@@H](O)[C@H]1O [diadenosine-tetraphosphate] (10 µM)
morphology score [1]: 0.0713 | SARS-CoV-2 infection rate [2]: 108% (inactive)

Cc1cccc(Nc2ccccc2C(=O)O)c1C [mefenamic-acid] (10 µM)
morphology score [1]: 0.0628 | SARS-CoV-2 infection rate [2]: 99.5% (inactive)

CCc1cnn2c(NCc3ccc[n+]([O-])c3)cc(N3CCCC[C@H]3CCO)nc12 [dinaciclib] (0.833333 µM)
morphology score [1]: -0.154 | SARS-CoV-2 infection rate [2]: 116% (inactive)

Nc1nccs1 [aminothiazole] (10 µM)
morphology score [1]: 0.0165 | SARS-CoV-2 infection rate [2]: 104% (inactive)

CC(C)c1nc(CN(C)C(=O)N[C@H](C(=O)N[C@@H](Cc2ccccc2)C[C@H](O)[C@H](Cc2ccccc2)NC(=O)OCc2cncs2)C(C)C)cs1 [ritonavir] (10 µM)
morphology score [1]: 0.0318 | SARS-CoV-2 infection rate [2]: 104% (inactive)

CCCCCOc1ccc(-c2ccc(-c3ccc(C(=O)N[C@H]4C[C@@H](O)[C@@H](O)NC(=O)[C@@H]5[C@@H](O)[C@@H](C)CN5C(=O)[C@H]([C@@H](C)O)NC(=O)[C@H]([C@H](O)[C@@H](O)c5ccc(O)cc5)NC(=O)[C@@H]5C[C@@H](O)CN5C(=O)[C@H]([C@@H](C)O)NC4=O)cc3)cc2)cc1 [anidulafungin] (10 µM)
morphology score [1]: -0.164 | SARS-CoV-2 infection rate [2]: 110% (inactive)

O=C1CCC[C@@H]2[C@H]3CCC[N+]4([O-])CCC[C@@H](CN12)[C@@H]34 (some centres not stated) [oxymatrine] (10 µM)
morphology score [1]: -0.00407 | SARS-CoV-2 infection rate [2]: 100% (inactive)

Clc1ccc2nsnc2c1NC1=NCCN1 [tizanidine] (10 µM)
morphology score [1]: -0.0251 | SARS-CoV-2 infection rate [2]: 112% (inactive)

Oc1cc2c(cc1O)C(c1ccccc1)CNCC2 (configuration not stated) (10 µM)
morphology score [1]: -0.34 | SARS-CoV-2 infection rate [2]: 116% (inactive)

O=C(c1ccccn1)c1cnn2c(-c3ccncc3)ccnc12 [ocinaplon] (10 µM)
morphology score [1]: -0.0527 | SARS-CoV-2 infection rate [2]: 117% (inactive)

C[C@@H]1CCO[C@H]2Cn3cc(C(=O)NCc4ccc(F)cc4F)c(=O)c(O)c3C(=O)N12 [dolutegravir] (10 µM)
morphology score [1]: 0.0816 | SARS-CoV-2 infection rate [2]: 112% (inactive)

CCOC(=O)[C@H](CCc1ccccc1)N[C@@H](C)C(=O)N1Cc2cc(OC)c(OC)cc2C[C@H]1C(=O)O [moexipril] (10 µM)
morphology score [1]: 0.183 | SARS-CoV-2 infection rate [2]: 90% (inactive)

CCCC(CCC)C(=O)NCC(N)=O [valrocemide] (10 µM)
morphology score [1]: 0.062 | SARS-CoV-2 infection rate [2]: 108% (inactive)

c1ccc(C(O[C@@H]2CCCN(CCc3ccc4c(c3)OCO4)C2)c2ccccc2)cc1 [zamifenacin] (10 µM)
morphology score [1]: 0.152 | SARS-CoV-2 infection rate [2]: 96% (inactive)

O=C(Nc1ccc([N+](=O)[O-])cc1Cl)c1cc(Cl)ccc1O [niclosamide] (0.833333 µM)
morphology score [1]: 0.0975 | SARS-CoV-2 infection rate [2]: 97% (inactive)

CCCN(CCc1cccs1)[C@H]1CCc2c(O)cccc2C1 [rotigotine] (10 µM)
morphology score [1]: -0.0144 | SARS-CoV-2 infection rate [2]: 96.5% (inactive)

O=C(O)C1CN(Cc2ccc(-c3nc4cc(Cc5ccccc5F)ccc4s3)c(F)c2)C1 (10 µM)
morphology score [1]: -0.0698 | SARS-CoV-2 infection rate [2]: 113% (inactive)

COc1cc([C@@H]2c3cc4c(cc3[C@@H](O[C@@H]3O[C@@H]5CO[C@@H](c6cccs6)O[C@H]5[C@H](O)[C@H]3O)[C@H]3COC(=O)[C@H]23)OCO4)cc(OC)c1O [teniposide] (10 µM)
morphology score [1]: -0.0983 | SARS-CoV-2 infection rate [2]: 111% (inactive)

CCn1c(=O)n(C2=C(CO)CN(CC3CCCCCCC3)CC2)c2ccccc21 [trap-101] (10 µM)
morphology score [1]: -0.109 | SARS-CoV-2 infection rate [2]: 103% (inactive)

CN1C(=O)N(c2cc(Cl)cc(Cl)c2)C(=O)[C@]12CN(Cc1cc(C(=O)O)cs1)C[C@H]2c1ccc(C#N)cc1 (10 µM)
morphology score [1]: 0.281 | SARS-CoV-2 infection rate [2]: 92.5% (inactive)

Oc1ccc2[nH]cc(C3=CCNCC3)c2n1 (10 µM)
morphology score [1]: 0.00585 | SARS-CoV-2 infection rate [2]: 90% (inactive)

Cc1cc(C(C)(C)C)cc(C)c1CC1=NCCN1 [xylometazoline] (10 µM)
morphology score [1]: -0.0246 | SARS-CoV-2 infection rate [2]: 106% (inactive)

CSc1ccc([C@H]2CN3CCC[C@H]3c3ccccc32)cc1 (racemic) (10 µM)
morphology score [1]: 0.328 | SARS-CoV-2 infection rate [2]: 86.5% (inactive)

Nc1ccc(S(=O)(=O)Nc2ccnn2-c2ccccc2)cc1 [sulfaphenazole] (10 µM)
morphology score [1]: 0.178 | SARS-CoV-2 infection rate [2]: 99.5% (inactive)

C[C@@H]1C[C@H]2[C@@H]3CCC4=CC(=O)C=C[C@]4(C)[C@@]3(F)[C@@H](O)C[C@]2(C)[C@@]1(O)C(=O)COP(=O)(O)O (10 µM)
morphology score [1]: 0.0439 | SARS-CoV-2 infection rate [2]: 99% (inactive)

O=NO [sodium-nitrite] (10 µM)
morphology score [1]: 0.176 | SARS-CoV-2 infection rate [2]: 108% (inactive)

COc1cc(OC)c(OC)cc1C=O [asaraldehyde] (10 µM)
morphology score [1]: -0.0171 | SARS-CoV-2 infection rate [2]: 110% (inactive)

COc1ccc(CCNCc2ccc(OCc3ccc(Cl)nc3)c(OC)c2)cc1OC (10 µM)
morphology score [1]: 0.078 | SARS-CoV-2 infection rate [2]: 98% (inactive)

Oc1noc2c1CCNC2 [gaboxadol] (10 µM)
morphology score [1]: 0.0535 | SARS-CoV-2 infection rate [2]: 106% (inactive)

CCn1c(=O)[nH]c2cc(Cl)c(Cl)cc21 (10 µM)
morphology score [1]: 0.171 | SARS-CoV-2 infection rate [2]: 83.5% (inactive)

c1ccc2nc(C3=NCCN3)cnc2c1 (10 µM)
morphology score [1]: 0.177 | SARS-CoV-2 infection rate [2]: 93% (inactive)

Cc1ccccc1-n1c(Cn2ncc3c(N)ncnc32)nc2cccc(C)c2c1=O (10 µM)
morphology score [1]: 0.373 | SARS-CoV-2 infection rate [2]: 45% (active)

CCNC(=O)CCC/C=C\C[C@@H]1[C@@H](/C=C/[C@@H](O)CCc2ccccc2)[C@H](O)C[C@@H]1O [bimatoprost] (10 µM)
morphology score [1]: 0.0397 | SARS-CoV-2 infection rate [2]: 103% (inactive)

O=C1C[C@@H](c2ccc(O)cc2)Oc2cc(O)ccc21 (10 µM)
morphology score [1]: 0.025 | SARS-CoV-2 infection rate [2]: 110% (inactive)

CN(C)CCCN1c2ccccc2CCc2ccccc21 [imipramine] (10 µM)
morphology score [1]: -0.0385 | SARS-CoV-2 infection rate [2]: 92.5% (inactive)

CC(CN1c2ccccc2Sc2ccccc21)N(C)C (configuration not stated) [promethazine] (10 µM)
morphology score [1]: 0.528 | SARS-CoV-2 infection rate [2]: 67.5% (inactive)

CNCCc1ccc(O)c(O)c1 [deoxyepinephrine] (10 µM)
morphology score [1]: 0.0423 | SARS-CoV-2 infection rate [2]: 106% (inactive)

NC1(c2ccc(-c3nc4ccn5c(=O)[nH]nc5c4cc3-c3ccccc3)cc2)CCC1 (0.833333 µM)
morphology score [1]: 0.255 | SARS-CoV-2 infection rate [2]: 106% (inactive)

Cc1cc([N+](=O)[O-])ccc1NS(=O)(=O)c1cc(Cl)ccc1Cl (0.833333 µM)
morphology score [1]: 0.153 | SARS-CoV-2 infection rate [2]: 101% (inactive)

C#Cc1cccc(Nc2ncnc3cc(OCCOC)c(OCCO)cc23)c1 (10 µM)
morphology score [1]: -0.0889 | SARS-CoV-2 infection rate [2]: 116% (inactive)

CCNC1(C(N)=O)CCN(c2ncnc3c2nc(-c2ccccc2Cl)n3-c2ccc(Cl)cc2)CC1 (10 µM)
morphology score [1]: -0.024 | SARS-CoV-2 infection rate [2]: 108% (inactive)

COc1ccc(C2CNC(=O)C2)cc1OC1CCCC1 (configuration not stated) [rolipram] (10 µM)
morphology score [1]: 0.39 | SARS-CoV-2 infection rate [2]: 100% (inactive)

N[C@@H](C(=O)O)c1ccc(C(=O)O)c(O)c1 (racemic) [4-carboxy-3-hydroxyphenylglycine-(RS)] (10 µM)
morphology score [1]: 0.126 | SARS-CoV-2 infection rate [2]: 101% (inactive)

CN1Cc2c(N)cccc2C(c2ccccc2)C1 (configuration not stated) [nomifensine] (10 µM)
morphology score [1]: -0.106 | SARS-CoV-2 infection rate [2]: 109% (inactive)

CCOC(=O)c1ccc(N2NC(=O)/C(=C/c3ccc([N+](=O)[O-])o3)C2=O)cc1 (10 µM)
morphology score [1]: 0.149 | SARS-CoV-2 infection rate [2]: 85% (inactive)

CCCN(C/C=C/I)[C@H]1CCc2ccc(O)cc2C1 [7-hydroxy-PIPAT] (10 µM)
morphology score [1]: -0.0984 | SARS-CoV-2 infection rate [2]: 118% (inactive)

Cc1ccccc1CN1C(=O)C2=C(CCN(Cc3ccccc3)C2)N2CCN=C12 (0.833333 µM)
morphology score [1]: -0.16 | SARS-CoV-2 infection rate [2]: 82% (inactive)
